TRHR PAM = qHTS for Small Molecule Agonists and Allosteric Enhancers of Human TRH Receptor: Primary Screen for Enhancers; Thyrotropin-releasing hormone receptor (Homo sapiens), P34981; TRHR cells, fluo-8 calcium fluorescence, EC20 TRH enhancement; enhancement, % at 2 µM; 0.66% of 360,000 active; AID 493056, 2011; in the data active = enhancement above about 30%
Target sequence (P34981 whole entry, looked up): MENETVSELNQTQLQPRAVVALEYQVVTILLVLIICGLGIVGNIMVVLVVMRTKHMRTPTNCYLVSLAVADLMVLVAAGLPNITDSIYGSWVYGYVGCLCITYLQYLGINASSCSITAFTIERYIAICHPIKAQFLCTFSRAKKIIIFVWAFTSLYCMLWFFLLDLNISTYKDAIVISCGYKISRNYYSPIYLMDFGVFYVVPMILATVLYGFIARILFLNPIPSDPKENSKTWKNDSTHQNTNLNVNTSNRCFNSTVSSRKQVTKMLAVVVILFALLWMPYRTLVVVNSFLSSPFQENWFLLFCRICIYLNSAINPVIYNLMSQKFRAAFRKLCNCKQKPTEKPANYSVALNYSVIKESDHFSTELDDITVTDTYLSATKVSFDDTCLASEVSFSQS
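TRHR-expressing cells loaded with fluo-8 calcium dye were read kinetically (ex 480/em 530) during compound addition, then stimulated with an EC20 of TRH (10 nM final). Enhancement of the Gq-mediated intracellular calcium response was scored.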
D1 potentiator = Potentiators of Human D1 Dopamine Receptor: qHTS. D(1A) dopamine receptor (Homo sapiens), P21728. HEK293 TREx D1 cells, calcium flux, dopamine EC20 potentiation. potentiation, % at 10 µM. 0.036% of 360,000 active; in the data active = potentiation above about 30%
D1 antag = Antagonist of Human D 1 Dopamine Receptor: qHTS. 3.2% of 360,000 active. activity change, negative = inhibition, % at 10 µM. D(1A) dopamine receptor (Homo sapiens), P21728. HEK293 TREx D1 cells, calcium flux, dopamine EC80; stronger effect = lower value. AID 504652, 2011; in the data active = activity change below about -30%
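Cells carrying a force-coupled, tetracycline-inducible human D1 receptor report calcium flux. Each well gets a 10 s baseline, compound with 180 s monitoring, then an EC80 dopamine stimulus with a second 180 s kinetic read.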
D1 ag = Allosteric Agonists of the Human D1 Dopamine Receptor: qHTS. HEK293 T-REx D1 cells, calcium flux, agonist mode. 1% of 360,000 active. activation, % at 2 µM
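Inducible HEK293 T-REx D1 cells, force-coupled to calcium signalling, were plated at 4000 cells/well with tetracycline and held overnight at 30 C. After no-wash calcium dye loading, compound-evoked calcium rise over 180 s flagged agonists.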
Epigenetic derep = Quantitative High-Throughput Screen for Regulators of Epigenetic Control; 0.2% of 280,000 active; Potency, µM (doses to about 53.9 µM), most hits filed as activators; murine LDR cells, GFP reporter derepression, 30 h; active = well fitted activation curve with a large enough effect; inconclusive = small, poorly fitted or top-dose-only effect; also: nearly all actives have a fitted effect of over 60% in size
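Readout is the number of GFP-expressing murine LDR cells, counted by cytometry following washing. Cells were treated with compound for 30 h at 37 C; the stably integrated CMV-GFP locus is normally silent.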
TRHR ag = qHTS for Small Molecule Agonists and Allosteric Enhancers of Human TRH Receptor: Primary Screen for Agonists | Thyrotropin-releasing hormone receptor (Homo sapiens), P34981 | TRHR cells, calcium flux fluo-8, FDSS agonist mode | activation, % at 2 µM | 0.18% of 360,000 active | AID 493084, 2011
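Agonist-mode FDSS calcium read (Ex 480/Em 530, 1 s cycles) in 1536-well TRHR cells with fluo-8 dye, after 10-cycle baseline and 23 nL compound addition; TRH at EC20 (10 nM final) added afterwards for the enhancer phase.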
Hits are given with their value; i = inactive; ? = inconclusive; nt = not tested or not shown. Sampled rows, rich in hits. Any-hit rate of the full collection: about 4.6%. Rule as the data show it, unless noted: active = activation above about 30%; inactive = the rest.

SMILES	TRHR PAM	D1 potentiator	D1 antag	D1 ag	Epigenetic derep	TRHR ag
CCC(Sc1nc2ccccc2c2nc(CCn3c(C)nc4ccccc43)nn12)C(=O)Nc1ccc(F)cc1 (centres undefined)	i	i	-41.9	i	i	i
Cc1ccsc1C(=O)N1CC=C(c2ccccc2)CC1	i	i	-30.7	i	nt	i
COc1ccc(-n2c(NCCN(C)C)nc3sc4c(c3c2=O)CCCCC4)cc1	i	i	i	56	i	i
CC1(C)OC(=O)C2(Cc3ccccc3N3CCCC32)C(=O)O1 (centres undefined)	i	i	i	i	nt	i
CCc1c(C)sc2c1CCN(Cc1ccccc1F)C2c1ccccc1 (centres undefined)	i	i	i	i	i	i
CCOC(=O)c1c(/N=C/N(C)C)sc(/C=N/Nc2ccccc2)c1-c1ccccc1Cl	i	i	i	i	i	i
CCCn1c(SC(C(=O)Nc2cc(C)ccc2OC)c2ccccc2)nc2ccccc2c1=O (centres undefined)	i	i	-96.5	i	i	i
COc1ccc(C(C(=O)NC2CCCCC2)N(Cc2cccnc2)C(=O)c2snc(C(N)=O)c2N)cc1 (centres undefined)	i	i	-33.7	i	nt	i
O=C(NCCn1ccc2ccccc21)c1ccc(Cl)cc1	i	i	-34	i	i	i
CCOc1ccc(OCC)c(S(=O)(=O)N2CCOCC2)c1	33	i	i	i	i	i
CCCCCc1cc(=O)oc2c(C(CCN3CCCCC3)c3cc(OC)c(OC)c(OC)c3)c(OC)cc(OC)c12 (centres undefined)	i	i	i	i	i	i
O=C(Cc1cccs1)Nc1cccc(-c2nc3ccccc3o2)c1	i	i	-47	i	?	i
CCc1cccc(C)c1NC(=O)CN1C(=O)C2(SCC(=O)N2c2cccc(F)c2)c2ccccc21 (centres undefined)	i	i	i	i	i	i
Cc1ccc(N2C(=O)c3ccc(C(=O)Nc4cccnc4)cc3C2=O)c(C)c1	i	i	i	i	i	i
Cc1ccc(-c2cc(NC(=O)COc3c(C)cc(C)cc3C)on2)cc1	i	i	i	i	i	i
COc1ccc(C)cc1NC(=O)c1ccccc1NS(=O)(=O)c1ccc(Cl)s1	i	i	-31	i	i	i
Cc1cc(OCc2cc(C(=O)N(C)C3CCOCC3)no2)cc(C)c1Cl	i	i	i	i	nt	i
O=C(Nc1cccc(Cl)c1)Nc1ccon1	38.6	i	i	i	nt	i
CCN(CC)C(=O)C(C(=O)c1cccc([N+](=O)[O-])c1)n1cc(Cl)ccc1=O (centres undefined)	i	i	-36.8	i	i	i
Oc1ccc(CNc2cccc(F)c2F)c2cccnc12	i	i	i	i	nt	i
Cc1cccc(NC(=O)C2CCCN(S(=O)(=O)c3ccc4c(c3)oc(=O)n4C)C2)c1C (centres undefined)	i	i	i	i	i	i
OCCN1CCN(C(c2ccccc2Cl)c2sc3nc(-c4ccco4)nn3c2O)CC1 (centres undefined)	i	i	nt	i	i	i
CCOc1cc(C(=O)NCCN2C(=O)S/C(=C\c3cccnc3)C2=O)cc(OCC)c1OCC	i	i	-48.9	i	i	i
O=c1cc(-c2ccc(O)cc2O)oc2ccccc12	nt	nt	nt	nt	i	nt
CCOc1ccc(NC(=O)C(C)Sc2nnnn2C)cc1 (centres undefined)	i	i	-31.7	i	i	i
SMILES	TRHR PAM	D1 potentiator	D1 antag	D1 ag	Epigenetic derep	TRHR ag
O=C(/C=C/c1ccco1)NC(=S)Nc1cccc([N+](=O)[O-])c1	32	i	i	i	i	i
CC(=O)Nc1ccc(NS(=O)(=O)c2ccc3c(c2)CC(C)N3C(=O)C2CCC2)cc1 (centres undefined)	45.9	i	i	i	i	i
CCN(CC)c1ccc(/C=C2\C(=O)c3ccc(C(=O)O)cc3C2=O)cc1	i	i	i	354.0	i	106.2
COc1cc(OC)cc(C(=O)NC(C)c2ccc(Br)cc2)c1 (centres undefined)	i	i	i	41	i	i
CCCC(=O)Nc1nnc(SCc2cc(=O)n3cccc(C)c3n2)s1	i	i	i	i	i	i
CC/C=C\C[C@H](O)/C=C/C=C\C/C=C\C/C=C\CCCC(=O)O	nt	nt	nt	nt	i	nt
